Assay results as given in PubChem BioAssay (Tox21).
Records with an inconclusive call do not appear. Active and inactive are the calls of the source. Unless noted, calls follow the shape of the dose curve; as a rule, active = well fitted curve in the direction sought with a large enough effect in the repeat runs; inconclusive = weak or mixed curves; inactive = no such curve, though single readings can be large; an effect the other way counts as inactive or inconclusive.

What was measured:
[1] = qHTS assay to identify small molecule agonists of the peroxisome proliferator-activated receptor delta (PPARd) signaling pathway - cell viability counter screen (AID 743211); also: nearly all actives have a fitted effect of over 55% in size
In short: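 Multiplexed format: after the 2 h room-temperature LiveBLAzer B/G FRET step, CellTiter-Glo was added to the same wells. Luminescence after 30 min gave cell viability; compound exposure was 17 h at 37C.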

[2] = biological target: Peroxisome proliferator-activated receptor delta (Homo sapiens) (UniProt Q03181); assay: qHTS assay to identify small molecule agonists of the peroxisome proliferator-activated receptor delta (PPARd) signaling pathway (AID 743212; calls by dose curve;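 also: HEK293H cells with PPARd UAS beta-lactamase reporter GeneBLAzer system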)
In short: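 Beta-lactamase reporter read by fluorescence (LiveBLAzer B/G FRET, 2 h, room temperature). Test agents, in DMSO, incubated at 37 C with PPARd-bla HEK293H cells.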

[3] = qHTS assay to identify small molecule antagonists of the peroxisome proliferator-activated receptor delta (PPARd) signaling pathway - cell viability counter screen (AID 743213); also: nearly all actives have a fitted effect of over 50% in size
In short: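 HEK293H PPARd UAS-bla cells, 5 h pre-incubation, compound + L165041 300 nM final, 17 h 37 C; B/G FRET substrate 2 h RT; then CellTiter-Glo 30 min RT, luminescence.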

[4] = biological target: Peroxisome proliferator-activated receptor delta (Homo sapiens) (UniProt Q03181); assay: qHTS assay to identify small molecule antagonists of the peroxisome proliferator-activated receptor delta (PPARd) signaling pathway (AID 743215; active = well fitted inhibition curve with a large enough effect in the signal ratio in the repeat runs, not every such curve was filed as active; the % refers to the signal ratio;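 also: cells stimulated with agonist L165041 at 300 nM final during compound exposure; series mostly up to about 62 µM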)
In short: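 Here, a reporter line (HEK293H, beta-lactamase under a UAS) measures PPARd signaling. Compounds are tested against agonist L165041 at 300 nM final concentration over 17 h at 37 C, with fluorescence read after substrate.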

[5] = biological target: Bile acid receptor (Homo sapiens) (UniProt Q96RI1); assay: qHTS assay to identify small molecule antagonists of the farnesoid-X-receptor (FXR) signaling pathway (AID 743217; active = well fitted inhibition curve with a large enough effect in the signal ratio in the repeat runs, not every such curve was filed as active; the % refers to the signal ratio)
In short: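 Test compounds are pin-transferred onto FXR-bla HEK 293T cells, then chenodeoxycholic acid is added at 50 uM final. After 16 h at 37 °C, LiveBLAzer B/G substrate is applied for 2 h at room temperature and fluorescence read.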

[6] = qHTS assay to identify small molecule agonists of the farnesoid-X-receptor (FXR) signaling pathway - cell viability counter screen (AID 743218); also: nearly all actives have a fitted effect of over 45% in size
In short: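 Quantitative HTS counter screen measuring ATP-based viability via CellTiter-Glo luminescence in HEK 293T cells carrying a UAS-driven beta-lactamase reporter, after 16 h compound exposure at 37 C.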

[7] = biological target: Bile acid receptor (Homo sapiens) (UniProt Q96RI1); assay: qHTS assay to identify small molecule agonists of the farnesoid-X-receptor (FXR) signaling pathway (AID 743220; active = well fitted activation curve with a large enough effect in the signal ratio in the repeat runs, not every such curve was filed as active; the % refers to the signal ratio)
In short: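 FXR-UAS-bla HEK 293T cells carrying a UAS-driven beta-lactamase reporter were plated for 5 h at 37C/5% CO2, then exposed to DMSO-dissolved Tox21 10K compounds for 16 h at 37C. A LiveBLAzer B/G FRET substrate was loaded for 2 h at room temperature before fluorescence reading.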

[8] = qHTS assay to identify small molecule antagonists of the farnesoid-X-receptor (FXR) signaling pathway - cell viability counter screen (AID 743221; active = well fitted cell-killing curve with a large enough effect in the repeat runs, not every such curve was filed as active; also: nearly all actives have a fitted effect of over 50% in size)
In short: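 CellTiter-Glo, 30 min RT, luminescence; same wells as the LiveBLAzer FRET read. Cells: FXR-UAS-bla HEK 293T. Treatment: compound with chenodeoxycholic acid 50 uM final, 16 h at 37 C.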

[9] = biological target: Vitamin D3 receptor (Homo sapiens) (UniProt P11473); assay: qHTS assay to identify small molecule agonists of the vitamin D receptor (VDR) signaling pathway (AID 743222; calls by dose curve)
In short: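 Tox21 cell reporter format: VDR-bla line, 16 h compound exposure in 5% CO2 at 37C, then fluorescence intensity after 2 h with LiveBLAzer B/G FRET substrate.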

[10] = qHTS assay to identify small molecule agonists of the vitamin D receptor (VDR) signaling pathway - cell viability counter screen (AID 743224); also: series mostly up to about 63 µM; nearly all actives have a fitted effect of over 50% in size
In short: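 CellTiter-Glo viability readout on VDR-bla cells, measured after 16 h of compound treatment at 37C in the same wells.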

[11] = qHTS assay to identify small molecule agonists of the NFkB signaling pathway (AID 1159509; active = well fitted curve in the direction sought with a large enough effect in the signal ratio in the repeat runs, not every such curve was filed as active; the % refers to the signal ratio; also: series mostly up to about 61 µM)
In short: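 Beta-lactamase reporter assay run in quantitative high-throughput format on an NF-kB-responsive ME-180 line, with 5 hr compound treatment and a FRET-based blue/green fluorescence readout.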

[12] = qHTS assay to identify small molecule agonists of the NFkB signaling pathway - cell viability counter screen (AID 1159515; calls by dose curve; also: series mostly up to about 61 µM; nearly all actives have a fitted effect of over 55% in size)
In short: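 Tox21 library compounds were tested for cytotoxicity against NFkB-bla ME-180 cells during a 5 hr exposure at 37 C. CellTiter-Glo luminescence served as the viability read-out.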

[13] = qHTS assay to identify small molecule agonists of the endoplasmic reticulum stress response signaling pathway - cell viability counter screen (AID 1159517; calls by dose curve;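 also: HeLa cells carrying an ER stress response element beta-lactamase reporter; series mostly up to about 61 µM; nearly all actives have a fitted effect of over 50% in size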)
In short: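 Cytotoxicity of test compounds toward ESRE-bla HeLa cells was assessed after 5 hr exposure. The luminescent CellTiter-Glo signal was measured 30 min after reagent addition.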

[14] = qHTS assay to identify small molecule antagonists of the retinoid-related orphan receptor gamma (ROR-gamma) signaling pathway - cell viability counter screen (AID 1159520); also: nearly all actives have a fitted effect of over 50% in size
In short: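 Tet-on ROR gamma CHO cells (1,000/well) were plated 4 hr, given compounds in DMSO for 2 hr at 37 C, then induced with 1 uM final doxycycline for 16 hr. Viability was read as ATP by CellTiter-Glo luminescence after 30 min.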

[15] = biological target: Nuclear receptor ROR-gamma (Homo sapiens) (UniProt P51449); assay: qHTS assay to identify small molecule antagonists of the retinoid-related orphan receptor gamma (ROR-gamma) signaling pathway (AID 1159521)
In short: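 Readout: ONE-Glo luciferase luminescence, 30 min at room temperature. System: Tet-on RORγ CHO, RORE-LUC. Sequence: compound 2 h, doxycycline 1 uM final, 16 h at 37 C.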

[16] = qHTS assay to identify small molecule agonists of the AP-1 signaling pathway - cell viability counter screen (AID 1159525; calls by dose curve; also: nearly all actives have a fitted effect of over 55% in size)
In short: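 Each titration point was normalised to DMSO and tetra n-octyl ammonium bromide controls. The read was Cell Titer Glo luminescence after 30 min at RT, following 5 h compound exposure of ME-180 AP-1-bla cells at 37 °C.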

[17] = qHTS assay to identify small molecule agonists of the AP-1 signaling pathway (AID 1159526; calls by dose curve)
[18] = qHTS assay to identify small molecule antagonists of the vitamin D receptor (VDR) signaling pathway - cell viability counter screen (AID 743225); also: nearly all actives have a fitted effect of over 50% in size
In short: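 Cytotoxicity toward the VDR-bla HEK 293T line was scored by ATP-based CellTiter-Glo luminescence, read in the wells already used for the beta-lactamase readout after 16 h compound treatment under 3 nM 1-alpha,25-dihydroxyvitamin D3 stimulation.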

[19] = biological target: Vitamin D3 receptor (Homo sapiens) (UniProt P11473); assay: qHTS assay to identify small molecule antagonists of the vitamin D receptor (VDR) signaling pathway (AID 743223; active = well fitted inhibition curve with a large enough effect in the signal ratio in the repeat runs, not every such curve was filed as active; the % refers to the signal ratio)
In short: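 After VDR-bla cells are plated and left 4 h at 37C, DMSO-dissolved compounds and 3 nM (final) calcitriol agonist are added. Incubation continues 16 h at 37C; FRET beta-lactamase substrate then develops 2 h at room temperature.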

Measured: Potency

Vitamin D3 receptor (Homo sapiens), sequence (P11473 whole entry, looked up): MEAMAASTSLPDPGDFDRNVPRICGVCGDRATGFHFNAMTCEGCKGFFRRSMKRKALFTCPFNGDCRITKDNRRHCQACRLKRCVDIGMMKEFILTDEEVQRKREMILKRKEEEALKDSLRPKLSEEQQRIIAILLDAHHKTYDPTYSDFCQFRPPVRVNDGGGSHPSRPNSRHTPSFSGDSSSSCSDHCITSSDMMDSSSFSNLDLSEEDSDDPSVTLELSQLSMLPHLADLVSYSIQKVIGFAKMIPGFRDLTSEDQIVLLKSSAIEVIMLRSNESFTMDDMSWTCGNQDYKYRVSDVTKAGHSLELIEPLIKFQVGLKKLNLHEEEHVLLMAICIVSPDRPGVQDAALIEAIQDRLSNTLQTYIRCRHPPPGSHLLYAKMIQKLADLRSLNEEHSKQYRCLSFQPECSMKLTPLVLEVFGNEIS
Bile acid receptor (Homo sapiens), sequence (Q96RI1 whole entry, looked up): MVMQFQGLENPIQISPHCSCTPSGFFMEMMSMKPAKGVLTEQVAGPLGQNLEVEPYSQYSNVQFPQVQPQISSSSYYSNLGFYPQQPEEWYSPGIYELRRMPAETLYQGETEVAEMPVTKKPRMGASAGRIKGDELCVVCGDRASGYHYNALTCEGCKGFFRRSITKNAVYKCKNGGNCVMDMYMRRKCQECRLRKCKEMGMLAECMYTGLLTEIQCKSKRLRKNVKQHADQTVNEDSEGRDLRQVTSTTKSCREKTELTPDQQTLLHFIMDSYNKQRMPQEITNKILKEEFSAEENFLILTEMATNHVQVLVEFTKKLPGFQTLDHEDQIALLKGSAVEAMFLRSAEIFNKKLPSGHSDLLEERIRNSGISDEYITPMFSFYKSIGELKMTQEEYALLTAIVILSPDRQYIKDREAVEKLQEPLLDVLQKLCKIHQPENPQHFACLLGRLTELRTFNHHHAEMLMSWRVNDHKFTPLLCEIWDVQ
Peroxisome proliferator-activated receptor delta (Homo sapiens), sequence (Q03181 whole entry, looked up): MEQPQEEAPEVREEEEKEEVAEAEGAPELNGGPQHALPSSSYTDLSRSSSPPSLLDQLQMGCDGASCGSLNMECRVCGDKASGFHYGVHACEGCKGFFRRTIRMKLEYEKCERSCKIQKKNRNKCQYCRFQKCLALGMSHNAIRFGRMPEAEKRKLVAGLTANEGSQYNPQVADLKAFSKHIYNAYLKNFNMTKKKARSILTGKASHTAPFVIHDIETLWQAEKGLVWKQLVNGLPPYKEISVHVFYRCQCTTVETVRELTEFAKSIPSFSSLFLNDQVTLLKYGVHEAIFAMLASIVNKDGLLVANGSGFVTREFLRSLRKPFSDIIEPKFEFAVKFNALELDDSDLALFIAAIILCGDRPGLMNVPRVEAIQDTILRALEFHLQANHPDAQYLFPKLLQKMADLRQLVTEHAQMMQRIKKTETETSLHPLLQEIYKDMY

CCC(=O)OCc1ccc(OC)cc1
inactive: [1] | [2] | [3] | [4] | [5] | [6] | [7] | [8] | [9] | [10] | [11] | [12] | [13] | [14] | [15] | [16] | [17]

CCCC(=O)OC(=O)CCC
inactive: [1] | [2] | [3] | [4] | [6] | [8] | [10] | [18] | [11] | [12] | [13] | [14] | [15] | [16] | [17]

CSSc1ccoc1C
inactive: [1] | [2] | [3] | [4] | [5] | [7] | [8] | [10] | [18] | [11] | [12] | [13] | [14] | [15] | [16] | [17]

CC(=O)OCCC1CCCCC1
inactive: [1] | [2] | [3] | [4] | [6] | [8] | [9] | [19] | [10] | [18] | [11] | [12] | [13] | [14] | [15] | [16] | [17]

Cc1ccccc1S(N)(=O)=O
inactive: [1] | [2] | [3] | [4] | [5] | [6] | [7] | [8] | [9] | [19] | [10] | [18] | [11] | [12] | [13] | [14] | [15] | [16] | [17]

CC(=O)OCCC(C)CC(C)(C)C (configuration not stated)
inactive: [1] | [2] | [3] | [4] | [5] | [7] | [8] | [9] | [18] | [11] | [12] | [13] | [14] | [15] | [16] | [17]

O=C(O)CN1C(=O)c2cccc3cccc(c23)C1=O
inactive: [1] | [2] | [3] | [4] | [6] | [8] | [9] | [19] | [10] | [18] | [11] | [12] | [13] | [14] | [15] | [16] | [17]

O=C(O)CCCc1c[nH]c2ccccc12
inactive: [1] | [2] | [3] | [4] | [5] | [6] | [7] | [8] | [10] | [18] | [11] | [12] | [13] | [14] | [15] | [16] | [17]

COc1cc(NC(C)CCCN)c2ncccc2c1 (configuration not stated)
inactive: [1] | [2] | [4] | [6] | [8] | [9] | [19] | [18] | [11] | [12] | [13] | [14] | [15] | [16] | [17]

COc1cc(S(=O)(=O)Nc2ccccc2)c(OC)cc1N
inactive: [1] | [2] | [3] | [4] | [5] | [6] | [7] | [8] | [9] | [10] | [11] | [12] | [13] | [14] | [15] | [16] | [17]

O=C(O)c1ccc(O)cc1O
inactive: [1] | [2] | [3] | [5] | [6] | [7] | [8] | [9] | [19] | [10] | [18] | [11] | [12] | [13] | [14] | [15] | [16] | [17]

CC(C)(C)CCCCCCOC(=O)c1ccccc1C(=O)OCCCCCCC(C)(C)C
inactive: [1] | [2] | [4] | [5] | [6] | [7] | [8] | [9] | [19] | [10] | [18] | [11] | [12] | [13] | [15] | [16] | [17]

COc1ccc(C)cc1
inactive: [1] | [2] | [3] | [4] | [6] | [8] | [9] | [10] | [18] | [11] | [12] | [13] | [14] | [15] | [17]

COc1cc(NS(=O)(=O)c2ccc(N)cc2)nc(C)n1
inactive: [2] | [3] | [4] | [5] | [6] | [7] | [8] | [9] | [19] | [10] | [18] | [11] | [12] | [13] | [14] | [15] | [16] | [17]

CCCCCCCCCCCCCC(=O)OCC(O)CO (configuration not stated)
inactive: [2] | [3] | [4] | [5] | [6] | [8] | [9] | [10] | [11] | [12] | [13] | [14] | [15] | [16] | [17]

CCCCCCCC/C=C/C(=O)O
inactive: [1] | [3] | [6] | [8] | [9] | [19] | [18] | [11] | [12] | [13] | [14] | [15] | [17]
